Assay results taken from PubChem BioAssay (Tox21).
Records with an inconclusive call do not appear. Activity calls are given as the source filed them. The call rests on the fitted dose curve.

What was measured:
[1] = molecular target: Acetylcholinesterase (Homo sapiens) (UniProt P22303); experiment: Acetylcholinesterase (AChE) small molecule antagonists: colormetric cell-based qHTS assay (AID 1347395); further: nearly all actives have a fitted effect of over 30% in size
Procedure, shortened: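 SH-SY5Y cells attached overnight, exposed to compound 30 min at 37 C, then given DTNB/acetylthiocholine; after 90 min at 37 C, colorimetric thiocholine read gives cellular AChE activity.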

[2] = molecular target: Acetylcholinesterase (Homo sapiens) (UniProt P22303); experiment: Acetylcholinesterase (AChE) small molecule antagonists: enzyme-based qHTS assay (AID 1347397); details: Potency: AChE enzyme activity inhibition; outcome: AChE enzyme activity inhibition; further: nearly all actives have a fitted effect of over 55% in size
Procedure, shortened: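 Recombinant human AChE, dispensed at 50 mU/mL, was preincubated with Tox21 10K compounds or DMSO vehicle for 30 min at room temperature. DTNB plus acetylthiocholine was then added, and thiocholine was measured colorimetrically after a further 10 min.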

[3] = molecular target: Acetylcholinesterase (Homo sapiens) (UniProt P22303); experiment: Acetylcholinesterase (AChE) small molecule antagonists: fluorescence cell-based qHTS assay (AID 1347398); details: Potency: AChE activity; outcome: AChE activity; further: nearly all actives have a fitted effect of over 50% in size
Procedure, shortened: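 Human SH-SY5Y cells were plated overnight at 37 C, exposed to compound for 30 min at 37 C, 5% CO2, then given acetylthiocholine plus Thiolite Green for 40 min at room temperature; thiocholine fluorescence (Ex/Em 490/520 nm) reports endogenous AChE activity.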

[4] = molecular target: Acetylcholinesterase (Homo sapiens) (UniProt P22303); experiment: Acetylcholinesterase (AChE) small molecule antagonists: enzyme-based qHTS assay with human liver microsomes (AID 1347399); details: Potency: qHTS inhibition; outcome: qHTS inhibition; further: nearly all actives have a fitted effect of over 60% in size
Procedure, shortened: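 Recombinant human AChE (50 mU/mL in the enzyme mix) and human liver microsomes (0.25 mg/mL final) were preincubated with compound and NADPH (0.25 mg/mL final) for 30 min at 37 C. Acetylthiocholine/DTNB was then added; thiocholine was read colorimetrically after 10 min at room temperature.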
On the % scale 0 is the no-effect control and ±100 the full control effect.

Acetylcholinesterase (Homo sapiens), sequence (P22303 whole entry, looked up): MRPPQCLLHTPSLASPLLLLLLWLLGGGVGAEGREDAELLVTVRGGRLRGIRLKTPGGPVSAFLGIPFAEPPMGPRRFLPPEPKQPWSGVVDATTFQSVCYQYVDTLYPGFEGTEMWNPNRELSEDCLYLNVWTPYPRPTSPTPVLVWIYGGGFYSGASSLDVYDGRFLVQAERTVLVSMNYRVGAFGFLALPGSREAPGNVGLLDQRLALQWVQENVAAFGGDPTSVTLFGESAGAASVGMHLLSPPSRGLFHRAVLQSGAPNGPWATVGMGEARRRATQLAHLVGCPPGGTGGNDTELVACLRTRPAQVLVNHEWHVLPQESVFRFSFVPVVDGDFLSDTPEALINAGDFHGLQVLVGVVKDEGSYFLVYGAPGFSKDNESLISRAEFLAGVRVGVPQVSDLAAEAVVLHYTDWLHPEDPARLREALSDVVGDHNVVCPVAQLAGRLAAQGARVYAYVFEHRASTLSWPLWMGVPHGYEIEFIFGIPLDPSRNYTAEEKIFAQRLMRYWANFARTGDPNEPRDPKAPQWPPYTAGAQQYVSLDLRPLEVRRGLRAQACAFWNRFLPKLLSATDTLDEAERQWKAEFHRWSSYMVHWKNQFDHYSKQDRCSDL

CC(=O)OCC1=C(C(=O)O)N2C(=O)[C@@H](NC(=O)Cc3cccs3)[C@H]2SC1
inactive: Potency [1] | Potency [2] | Potency [3] | Potency [4]

CCOC(OCC)C(=O)c1ccccc1
inactive: Potency [1] | Potency [2] | Potency [3] | Potency [4]

CC(=O)C(C)=O
inactive: Potency [1] | Potency [2] | Potency [3] | Potency [4]

CCC(CC)C(C)CCOC(C)=O (stereo not drawn)
inactive: Potency [1] | Potency [2] | Potency [3] | Potency [4]

O=C(O)CO
inactive: Potency [1] | Potency [2] | Potency [3] | Potency [4]

CCCc1ccc(O)c(OC)c1
inactive: Potency [1] | Potency [2] | Potency [3] | Potency [4]

NC[C@H]1O[C@H](O[C@H]2[C@H](O)[C@@H](O[C@H]3O[C@H](CO)[C@@H](O)[C@H](N)[C@H]3O)[C@H](N)C[C@@H]2N)[C@H](O)[C@@H](O)[C@@H]1O
inactive: activity, negative = inhibition [1] -1.99% [at 10.5 µM] | activity change, negative = inhibition [2] 0.413% [at 10.5 µM] | activity change, negative = inhibition [3] 2.3% [at 10.5 µM] | activity change, negative = inhibition [4] -5.67% [at 10.5 µM]

O=C(O)c1ccccc1C(=O)Nc1ccc(S(=O)(=O)Nc2nccs2)cc1
inactive: Potency [1] | Potency [2] | Potency [3] | Potency [4]

CC(CC(=O)Cl)CC(C)(C)C (stereo not drawn)
inactive: Potency [1] | Potency [2] | Potency [3] | Potency [4]

Nc1ccc(F)cc1F
inactive: Potency [1] | Potency [2] | Potency [3] | Potency [4]

CC(C)(C)c1csc(-c2cc3cc(OCc4ccccc4CC(=O)O)ccc3o2)n1
inactive: Potency [1] | Potency [2] | Potency [3] | Potency [4]

O=C(Nc1ccc(Oc2ccc(Cl)cc2)c(Cl)c1)c1cc(I)cc(I)c1O
inactive: Potency [1] | Potency [2] | Potency [3] | Potency [4]

Cc1c(N=C=O)cccc1N=C=O
inactive: Potency [1] | Potency [2] | Potency [3] | Potency [4]

Cc1ccc2c(Br)cc(Br)c(O)c2n1
inactive: Potency [1] | Potency [2] | Potency [3] | Potency [4]

Cc1ncc([N+](=O)[O-])n1CC(C)O (stereo not drawn)
inactive: Potency [1] | Potency [2] | Potency [3] | Potency [4]

CN(C)c1ccc(C=O)cc1
inactive: Potency [1] | Potency [2] | Potency [3] | Potency [4]

CC(C)(O)c1ccc(CNC(=O)c2cccnc2Oc2ccc(F)cc2)cc1
inactive: Potency [1] | Potency [2] | Potency [3] | Potency [4]

CC(=O)c1cccnc1
inactive: Potency [1] | Potency [2] | Potency [3] | Potency [4]

Nc1ccccc1O
inactive: Potency [1] | Potency [2] | Potency [3] | Potency [4]

O=C1Cc2ccccc2N1c1c(Cl)cccc1Cl
inactive: Potency [1] | Potency [2] | Potency [3] | Potency [4]

CCN(Cc1cccc(S(=O)(=O)O)c1)c1ccc(C(=C2C=CC(=[N+](CC)Cc3cccc(S(=O)(=O)O)c3)C=C2)c2ccc(O)cc2S(=O)(=O)[O-])cc1
inactive: Potency [1] | Potency [2] | Potency [3] | Potency [4]

COC(=O)C1=C(C)NC(C)=C(C(=O)O[C@@H]2CCCN(Cc3ccccc3)C2)[C@@H]1c1cccc([N+](=O)[O-])c1
inactive: Potency [1] | Potency [2] | Potency [3] | Potency [4]

CCOC(=O)C(C)O (stereo not drawn)
inactive: Potency [1] | Potency [2] | Potency [3] | Potency [4]

CCOc1ccc(O)cc1
inactive: Potency [1] | Potency [2] | Potency [3] | Potency [4]

CC(=O)Nc1cccc(C)c1
inactive: Potency [1] | Potency [2] | Potency [3] | Potency [4]

CC(C)(CCl)c1ccccc1
inactive: Potency [1] | Potency [2] | Potency [3] | Potency [4]

C/C=C(/C(=C/C)c1ccc(OC(C)=O)cc1)c1ccc(OC(C)=O)cc1
inactive: Potency [1] | Potency [2] | Potency [3] | Potency [4]

CC(C)(C)c1cc(CCC(=O)NN)cc(C(C)(C)C)c1O
inactive: Potency [1] | Potency [2] | Potency [3] | Potency [4]

COC(=O)c1cccc(Cl)c1
inactive: Potency [1] | Potency [2] | Potency [3] | Potency [4]

Cc1ccc(OC(=O)c2ccccc2O)cc1
inactive: Potency [1] | Potency [2] | Potency [3] | Potency [4]

CCOC(=O)c1ncn2c1CN(C)C(=O)c1cc(F)ccc1-2
inactive: Potency [1] | Potency [2] | Potency [3] | Potency [4]

CCCCC1CCCCC(=O)O1 (stereo not drawn)
inactive: Potency [1] | Potency [2] | Potency [3] | Potency [4]

COC(=O)C(C)=O
inactive: Potency [1] | Potency [2] | Potency [3] | Potency [4]

N=C1N=C(N)c2ccccc21
inactive: Potency [1] | Potency [2] | Potency [3] | Potency [4]

Cc1ccnc2ccccc12
inactive: Potency [1] | Potency [2] | Potency [3] | Potency [4]

CCCCCCCCCCCCCCCCCO
inactive: activity, negative = inhibition [1] 0.97% [at 23.6 µM] | activity change, negative = inhibition [2] -1.09% [at 23.6 µM] | activity change, negative = inhibition [3] 0.561% [at 23.8 µM] | activity change, negative = inhibition [4] 3.32% [at 23.6 µM]

CC(C)(C)C(=O)/C=C/c1ccc(Cl)cc1
inactive: Potency [1] | Potency [2] | Potency [3] | Potency [4]

CC(=O)NO
inactive: Potency [1] | Potency [2] | Potency [3] | Potency [4]

C/C=C(\C)C(=O)OCC/C=C\CC
inactive: Potency [1] | Potency [2] | Potency [3] | Potency [4]

OC(CN1CCC(Cc2ccc(F)cc2)CC1)c1ccc(Cl)cc1 (stereo not drawn)
inactive: Potency [1] | Potency [2] | Potency [3] | Potency [4]

Cc1cccc(C)c1NC(=O)c1ccccc1C(=O)O
inactive: Potency [1] | Potency [2] | Potency [3] | Potency [4]

NS(=O)(=O)c1cc(C(=O)NN2C[C@H]3[C@H]4CCC(C4)[C@H]3C2)ccc1Cl
inactive: Potency [1] | Potency [2] | Potency [3] | Potency [4]

ON(Cc1ccccc1)Cc1ccccc1
inactive: Potency [1] | Potency [2] | Potency [3] | Potency [4]

C=C(C)C(=O)OCCC(F)(F)C(F)(F)C(F)(F)C(F)(F)C(F)(F)C(F)(F)F
inactive: Potency [1] | Potency [2] | Potency [3] | Potency [4]

CCOC(=O)c1ccccc1
inactive: Potency [1] | Potency [2] | Potency [3] | Potency [4]

CCc1ccc(C)nc1
inactive: Potency [1] | Potency [2] | Potency [3] | Potency [4]

CC(=O)Nc1ncc([N+](=O)[O-])s1
inactive: Potency [1] | Potency [2] | Potency [3] | Potency [4]

Nc1ccc(S(=O)(=O)O)c(N)c1
inactive: Potency [1] | Potency [2] | Potency [3] | Potency [4]

O=C(O)Cc1ccc(CCNS(=O)(=O)c2ccc(Cl)cc2)cc1
inactive: Potency [1] | Potency [2] | Potency [3] | Potency [4]

CC[N+](CC)(CC)CCOC(=O)C(C1CCCC1)C1CCCC1
inactive: Potency [1] | Potency [2] | Potency [3] | Potency [4]

C=CC(=O)O[C@H]1C[C@@H]2CC[C@@]1(C)C2(C)C
inactive: Potency [1] | Potency [2] | Potency [3] | Potency [4]

CC(=O)Nc1ccc(OCCOCCOc2ccc(NC(C)=O)cc2)cc1
inactive: Potency [1] | Potency [2] | Potency [3] | Potency [4]

N#CCN(CC#N)CCN(CC#N)CC#N
inactive: Potency [1] | Potency [2] | Potency [3] | Potency [4]

CC(C)(O)c1ccccc1
inactive: Potency [1] | Potency [2] | Potency [3] | Potency [4]

O=c1[nH]c(=O)n([C@H]2O[C@H](CO)[C@@H](O)[C@@H]2O)cc1/C=C\Br
inactive: Potency [1] | Potency [2] | Potency [3] | Potency [4]

SC1CCCCC1
inactive: Potency [1] | Potency [2] | Potency [3] | Potency [4]

CCCCc1ccc2nc(NC(=O)OC)[nH]c2c1
inactive: Potency [1] | Potency [2] | Potency [3] | Potency [4]

CCCCC(CC)COCCO (stereo not drawn)
inactive: Potency [1] | Potency [2] | Potency [3] | Potency [4]

CC[C@@H]1C[C@H](N(Cc2cc(C(F)(F)F)cc(C(F)(F)F)c2)C(C)=O)c2cc(C(F)(F)F)ccc2N1C(=O)OC(C)C
inactive: Potency [1] | Potency [2] | Potency [3] | Potency [4]

CCCC(=O)O[C@]1(C(=O)COC(=O)CC)CC[C@H]2[C@@H]3CCC4=CC(=O)CC[C@]4(C)[C@H]3[C@@H](O)C[C@@]21C
inactive: activity, negative = inhibition [1] 0.0881% [at 23.6 µM] | activity change, negative = inhibition [2] 0.139% [at 23.6 µM] | activity change, negative = inhibition [3] 1.87% [at 23.8 µM] | activity change, negative = inhibition [4] -1.51% [at 23.6 µM]

C=C(C)C1CCC(C)(O)CC1 (stereo not drawn)
inactive: Potency [1] | Potency [2] | Potency [3] | Potency [4]

O=C(OC(=O)c1ccccc1)c1ccccc1
inactive: Potency [1] | Potency [2] | Potency [3] | Potency [4]

CC(C)Nc1nc(N)nc(Cl)n1
inactive: Potency [1] | Potency [2] | Potency [3] | Potency [4]

CC(C)(c1ccc(Oc2ccc3c(c2)C(=O)OC3=O)cc1)c1ccc(Oc2ccc3c(c2)C(=O)OC3=O)cc1
inactive: Potency [1] | Potency [2] | Potency [3] | Potency [4]

CC1=C(CC=O)C(C)(C)CCC1
inactive: Potency [1] | Potency [2] | Potency [3] | Potency [4]

O=[Si]=O
inactive: Potency [1] | Potency [2] | Potency [3] | Potency [4]

CN(CC1(C)CCCO1)S(=O)(=O)c1ccc(Cl)c(S(N)(=O)=O)c1 (stereo not drawn)
inactive: Potency [1] | Potency [2] | Potency [3] | Potency [4]

CC1=CP(=O)(c2ccccc2)CC1 (stereo not drawn)
inactive: Potency [1] | Potency [2] | Potency [3] | Potency [4]

CCCCCCCC[Si](OCC)(OCC)OCC
inactive: Potency [1] | Potency [2] | Potency [3] | Potency [4]

O=C1CCCCCO1
inactive: Potency [1] | Potency [2] | Potency [3] | Potency [4]

C=CCOc1c(Br)cc(Br)cc1Br
inactive: Potency [1] | Potency [2] | Potency [3] | Potency [4]

O=C(O)c1cccnc1Nc1cccc(C(F)(F)F)c1
inactive: Potency [1] | Potency [2] | Potency [3] | Potency [4]

CC(C)(C)NCCNC(C)(C)C
inactive: Potency [1] | Potency [2] | Potency [3] | Potency [4]

C[N+]1(C)CCCC(OC(=O)C(O)(c2ccccc2)c2ccccc2)C1 (stereo not drawn)
inactive: Potency [1] | Potency [2] | Potency [3] | Potency [4]

CN1[C@@H]2CC[C@H]1CC(NC(=O)n1c(=O)[nH]c3ccccc31)C2 (stereo partly drawn)
inactive: Potency [1] | Potency [2] | Potency [3] | Potency [4]

CC(CC=O)CC(C)(C)C (stereo not drawn)
inactive: Potency [1] | Potency [2] | Potency [3] | Potency [4]

CCCCCCCCCCCCCC(=O)OCC(O)CO (stereo not drawn)
inactive: Potency [1] | Potency [2] | Potency [3] | Potency [4]
